The results in this text go back to PubChem BioAssay (Tox21).

A number with no mark means an inactive call. Records with an inconclusive call do not appear. Activity calls are given as the source filed them. Unless noted, calls follow the shape of the full dose curve.

Assay [1] can be described thus: Nuclear factor erythroid 2-related factor 2/antioxidant responsive element (Nrf2/ARE) small molecule agonists: qHTS cell viability counter screen in human keratinocytes (AID 1919968; active = well fitted curve in the direction sought with a large enough effect in the repeat runs; an effect the other way counts as inactive or inconclusive; also: nearly all actives have a fitted effect of over 55% in size; also: potency is read from the fitted curve at half-maximal effect). In a few lines:
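Cytotoxicity was multiplexed with the Nrf2/ARE luciferase assay in the same wells. Stably transfected HaCaT keratinocytes were treated with test compounds for 23 h at 37 C. Cell viability was then measured by CellTiter-Fluor fluorescence.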
For orientation: qHTS replaces the single test concentration by a dilution series.

Assay [2] has as its target KiSS-1 receptor (Homo sapiens) (UniProt Q969F8). Description: Human kisspeptin (KISS1R) small molecule agonists, calcium flux assay in KISS1R-HEK293 cells (AID 1920064; active = well fitted curve in the direction sought with a large enough effect in the repeat runs; an effect the other way counts as inactive or inconclusive; also: potency is read from the fitted curve at half-maximal effect). In a few lines: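 Agonist activity is monitored as intracellular calcium rise in engineered HEK293 cells carrying human KISS1R. Cells are dye-loaded for 1 h at 37 C before compound addition, and fluorescence is recorded for 3 min.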

Assay [3] is described as follows: G protein-coupled receptor (GPCR) small molecule agonists, calcium flux assay: HEK293 wild type cell line counter screen (AID 1920065). The procedure, abridged: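 Seed cells, incubate 18 h (37 C, 5% CO2); add calcium dye, 1 h at 37 C; pin-transfer compounds, ATP control or DMSO; read fluorescence 480/540 nm each second for 3 min.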
(A change in cytosolic calcium serves as a functional read-out for many receptors and channels.)

Assay [4] can be described thus: p53 small molecule agonists, cell-based qHTS assay with human liver microsomes (AID 1963577). In a few lines:
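Fluorescence of the beta-lactamase reporter in p53RE-bla cells, detected with LiveBLAzer substrate (2 h, room temperature, dark), served as the read-out after 16 h compound exposure at 37 C with human liver microsomes and NADPH, each 0.5 mg/mL final.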

Assay [5] in a line: p53 small molecule agonists, cell-based qHTS assay with rat liver microsomes (AID 1963578). In a few lines:
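Cells carrying a p53 response element–beta-lactamase reporter were plated and rested 5 h, then dosed with compound in DMSO plus rat liver microsomes and NADPH, each at 0.5 mg/mL final. After 16 h at 37 C, LiveBLAzer substrate was added for 2 h.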

A short description of assay [6]: p53 small molecule agonists, cell-based qHTS assay with rat liver microsomes: qHTS cell viability counter screen (AID 1963580). Also: nearly all actives have a fitted effect of over 45% in size. The procedure, abridged:
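Cytotoxicity counter screen: intracellular ATP measured by CellTiter-Glo luminescence in the same wells as the beta-lactamase reporter read, on HCT-116 p53RE-bla cells exposed 16 h at 37 C to compounds with rat liver microsomes and NADPH, each 0.5 mg/mL final.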

Assay [7] deals with 5-hydroxytryptamine receptor 2A (Homo sapiens) (UniProt P28223). Description: 5-hydroxytryptamine receptor 2A (HTR2A) small molecule antagonists, cell-based qHTS assay (AID 1963586). Also: nearly all actives have a fitted effect of over 45% in size. The procedure, abridged:
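CHO cells stably expressing human HTR2A were plated for 18 h at 37 C, then loaded with calcium dye for 1 h. Compounds were preincubated 5 min at room temperature before DOI (4 nM solution) was added. Kinetic fluorescence was read for 3 min.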

Assay [8] shares this target. Description: 5-hydroxytryptamine receptor 2A (HTR2A) small molecule agonists, cell-based qHTS assay (AID 1963587). Also: nearly all actives have a fitted effect of over 30% in size. Also: potency is read from the fitted curve at half-maximal effect. The procedure, abridged:
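CHO cells stably expressing human HTR2A, plated 18 h, loaded with calcium dye 1 h at 37 C. Agonist mode: compounds added and intracellular calcium fluorescence recorded kinetically for 2 min at 1 sec intervals.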

The target in assay [9] is Muscarinic acetylcholine receptor M1 (Homo sapiens) (UniProt P11229). Description: Cholinergic receptor muscarinic 1 (CHRM1) small molecule antagonists, cell-based qHTS assay (AID 1963588). Also: nearly all actives have a fitted effect of over 40% in size. Also: potency is read from the fitted curve at half-maximal effect. In a few lines:
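Compounds were tested at 15 concentrations in three independent runs. Dye-loaded CHRM1-CHO cells were exposed 5 min at room temperature before stimulation by acetylcholine added at 50nM. Intracellular calcium was read kinetically on FDSS for 3 min.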

Assay [10] addresses Beta-2 adrenergic receptor (Homo sapiens) (UniProt P07550). Description: Adrenergic beta2 receptor (ADRB2) small molecule antagonists, cell-based qHTS assay (AID 1963592). Also: series mostly up to about 92 µM; nearly all actives have a fitted effect of over 50% in size. In a few lines: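 Assay format: CHO-ADRB2 cells, 18-20hr seeding at 37C/5% CO2, then compound plus 1nM isoproterenol agonist mix for 0.5hr RT. Homogeneous time-resolved fluorescence cAMP detection after 1hr, expressed as 665/615 nm ratio.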

Assay [11] deals with D(2) dopamine receptor (Homo sapiens) (UniProt P14416). Description: Dopamine D2 receptor (DRD2) small molecule antagonists, cell-based qHTS assay (AID 1963595; active = well fitted inhibition curve with a large enough effect in the signal ratio in the repeat runs, with a control signal flat; the % refers to the signal ratio; also: potency is read from the fitted curve at half-maximal effect). In a few lines: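 DRD2-HEK293; 0.1 mM Ro20-1724; cpd 10 min RT; NKH477 200 nM + quinpirole 12 nM, 30 min RT; HTRF cAMP (cAMP-d2/anti-cAMP cryptate), 665/620 nm ratio after 1 h.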
The nature of assay [12]: p53 small molecule agonists, cell-based qHTS assay: qHTS cell viability counter screen (AID 1963581). Also: nearly all actives have a fitted effect of over 45% in size. In a few lines: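 Viability was counter-screened in parallel with the p53 agonist reporter by measuring intracellular ATP luminescence in the same HCT-116 p53RE-bla wells after 16 h compound treatment at 37 C.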
In assay [13] the target is Muscarinic acetylcholine receptor M1 (Homo sapiens) (UniProt P11229). Description: Cholinergic receptor muscarinic 1 (CHRM1) small molecule agonists, cell-based qHTS assay (AID 1963589). Also: nearly all actives have a fitted effect of over 35% in size. Also: potency is read from the fitted curve at half-maximal effect. The procedure, abridged: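 Cells were plated and incubated 18 h at 37 C/5% CO2, loaded with calcium dye for 1 h at 37 C, then treated with compounds in DMSO. Fluorescence was recorded kinetically at 1 sec intervals.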

Assay [14] in a line: cAMP Responsive Elements (CRE) small molecule antagonists, cell-based qHTS assay (AID 1963591; active = well fitted inhibition curve with a large enough effect in the signal ratio in the repeat runs, not every such curve was filed as active; the % refers to the signal ratio; also: potency is read from the fitted curve at half-maximal effect). In a few lines: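 Cells (CRE-bla HEK 293T, DMEM with 10% dialyzed FBS and 25 mM HEPES) are seeded and incubated 18 h. Compounds are added with NKH477 agonist at 0.25 uM final for 3 h, then FRET substrate for 2 h.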
The target of assay [15] is D(2) dopamine receptor (Homo sapiens) (UniProt P14416). Description: Dopamine D2 receptor (DRD2) small molecule agonists, cell-based qHTS assay (AID 1963594). Also: nearly all actives have a fitted effect of over 35% in size. In a few lines:
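HEK293 cells stably expressing human DRD2, pre-treated with PDE inhibitor Ro20-1724 (0.1 mM final) and compound 10 min at room temperature, then stimulated with NKH477 (200nM […]) for 30 min. cAMP read by HTRF (665/620 nm).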

Assay [16] in a line: p53 small molecule agonists, cell-based qHTS assay with human liver microsomes: qHTS cell viability counter screen (AID 1963579). Also: nearly all actives have a fitted effect of over 45% in size. In a few lines:
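Cytotoxicity counter screen: p53RE-bla, 4,000 cells/well; 5 h settle, 37 C/5% CO2; cpd + HLM 0.5 mg/mL + NADPH 0.5 mg/mL (final); 16 h, 37 C; CellTiter-Glo, 30 min RT, luminescence.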

Assay [17] can be described thus: p53 small molecule agonists, cell-based qHTS assay (AID 1963582; active = well fitted activation curve with a large enough effect in the signal ratio in the repeat runs, not every such curve was filed as active; the % refers to the signal ratio). The procedure, abridged:
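Cells carrying a p53-responsive bla reporter are treated with test compounds for 16 h at 37 C; beta-lactamase activity is then detected with LiveBLAzer B/G FRET substrate after 2 h at room temperature.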

Assay [18] can be described thus: cAMP Responsive Elements (CRE) small molecule agonists, cell-based qHTS assay (AID 1963590). The procedure, abridged: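 Cells carrying a CRE-driven beta-lactamase reporter (HEK 293T) are seeded, incubated overnight (18 h), and treated with test compounds for 3 h at 37 C; reporter activity is then detected with a FRET substrate after 2 h at room temperature.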
Assay [19] deals with Beta-2 adrenergic receptor (Homo sapiens) (UniProt P07550). Description: Adrenergic beta2 receptor (ADRB2) small molecule agonists, cell-based qHTS assay (AID 1963593).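 Also: CHO cells stably overexpressing human ADRB2.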 The procedure, abridged: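 CHO cells stably over-expressing ADRB2 were plated overnight at 37C, then dosed with compounds plus a stimulation mix containing 100uM IBMX and 25uM Ro-20-1724 for 0.5hr at room temperature. cAMP was measured by HTRF competition, 1hr.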
% is scaled to controls: 0 for no effect and ±100 for the full control effect.

Chain of 5-hydroxytryptamine receptor 2A (Homo sapiens) (P28223 whole entry, looked up): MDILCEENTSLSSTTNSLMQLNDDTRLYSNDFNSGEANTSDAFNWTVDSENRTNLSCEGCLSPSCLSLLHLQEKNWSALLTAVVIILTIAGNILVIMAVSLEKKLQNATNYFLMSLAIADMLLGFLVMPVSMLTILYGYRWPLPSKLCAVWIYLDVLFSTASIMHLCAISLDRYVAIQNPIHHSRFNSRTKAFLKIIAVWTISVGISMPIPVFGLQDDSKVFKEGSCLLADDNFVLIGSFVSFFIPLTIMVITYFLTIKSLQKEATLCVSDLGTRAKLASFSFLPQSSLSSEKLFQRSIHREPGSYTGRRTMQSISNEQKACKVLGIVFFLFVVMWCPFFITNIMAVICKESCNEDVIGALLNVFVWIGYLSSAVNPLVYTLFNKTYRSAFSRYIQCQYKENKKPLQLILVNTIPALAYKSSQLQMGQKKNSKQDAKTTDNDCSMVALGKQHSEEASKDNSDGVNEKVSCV
Chain of KiSS-1 receptor (Homo sapiens) (Q969F8 whole entry, looked up): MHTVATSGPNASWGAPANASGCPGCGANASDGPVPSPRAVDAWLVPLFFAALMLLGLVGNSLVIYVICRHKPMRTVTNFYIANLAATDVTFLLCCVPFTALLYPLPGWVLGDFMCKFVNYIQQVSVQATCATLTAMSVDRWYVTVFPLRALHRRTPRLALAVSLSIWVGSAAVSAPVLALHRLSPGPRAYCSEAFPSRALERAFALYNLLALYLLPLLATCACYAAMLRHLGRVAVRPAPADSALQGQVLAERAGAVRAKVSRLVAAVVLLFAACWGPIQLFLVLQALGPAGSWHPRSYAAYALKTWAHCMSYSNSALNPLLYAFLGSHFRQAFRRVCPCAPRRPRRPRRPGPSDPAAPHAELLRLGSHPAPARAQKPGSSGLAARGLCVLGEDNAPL
Chain of Beta-2 adrenergic receptor (Homo sapiens) (P07550 whole entry, looked up): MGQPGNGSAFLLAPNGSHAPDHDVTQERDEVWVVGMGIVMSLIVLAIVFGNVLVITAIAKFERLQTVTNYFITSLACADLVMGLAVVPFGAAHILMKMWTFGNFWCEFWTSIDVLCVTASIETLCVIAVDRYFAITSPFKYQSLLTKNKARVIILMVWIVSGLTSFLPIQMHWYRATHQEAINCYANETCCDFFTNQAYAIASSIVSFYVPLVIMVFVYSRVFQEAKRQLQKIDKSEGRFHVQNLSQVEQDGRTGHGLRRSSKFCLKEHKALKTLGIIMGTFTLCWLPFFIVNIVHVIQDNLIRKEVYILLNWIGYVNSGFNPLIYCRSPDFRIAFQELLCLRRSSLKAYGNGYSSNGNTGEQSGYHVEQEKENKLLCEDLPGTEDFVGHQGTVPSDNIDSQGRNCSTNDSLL
Chain of Muscarinic acetylcholine receptor M1 (Homo sapiens) (P11229 whole entry, looked up): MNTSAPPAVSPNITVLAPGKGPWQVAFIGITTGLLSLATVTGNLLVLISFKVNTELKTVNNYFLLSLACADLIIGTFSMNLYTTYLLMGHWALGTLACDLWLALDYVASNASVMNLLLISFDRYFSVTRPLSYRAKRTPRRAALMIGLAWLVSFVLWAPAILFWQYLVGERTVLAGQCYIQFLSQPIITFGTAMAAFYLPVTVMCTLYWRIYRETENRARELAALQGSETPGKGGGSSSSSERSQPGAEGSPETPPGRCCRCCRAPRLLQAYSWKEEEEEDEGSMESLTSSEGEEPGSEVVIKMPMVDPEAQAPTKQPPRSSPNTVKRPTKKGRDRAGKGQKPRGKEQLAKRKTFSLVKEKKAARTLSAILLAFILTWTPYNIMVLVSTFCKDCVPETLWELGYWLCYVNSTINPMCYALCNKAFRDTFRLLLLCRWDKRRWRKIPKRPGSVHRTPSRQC
Chain of D(2) dopamine receptor (Homo sapiens) (P14416 whole entry, looked up): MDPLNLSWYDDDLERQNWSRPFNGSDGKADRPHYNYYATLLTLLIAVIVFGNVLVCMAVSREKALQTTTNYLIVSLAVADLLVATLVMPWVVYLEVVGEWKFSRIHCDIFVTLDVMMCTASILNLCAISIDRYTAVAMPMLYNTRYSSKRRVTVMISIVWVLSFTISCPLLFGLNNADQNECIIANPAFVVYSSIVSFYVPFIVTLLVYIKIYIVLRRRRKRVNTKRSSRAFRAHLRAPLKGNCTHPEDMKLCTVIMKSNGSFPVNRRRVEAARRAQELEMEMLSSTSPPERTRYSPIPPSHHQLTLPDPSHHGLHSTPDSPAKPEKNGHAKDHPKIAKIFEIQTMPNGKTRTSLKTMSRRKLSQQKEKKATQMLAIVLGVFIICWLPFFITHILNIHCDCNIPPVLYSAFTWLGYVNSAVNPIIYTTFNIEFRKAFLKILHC

With `CCCCC[C@H](O)/C=C/[C@H]1[C@H](O)CC(=O)[C@@H]1C/C=C\CCCC(=O)O`, the Potency entry in assay [1], in assay [2], in assay [3], in assay [4], in assay [5] and in [6] was “inactive” in each case. Moreover, the Potency entry in assay [7], in [8], in assay [9] and in assay [10] was “inactive” each time. For the same compound, in assay [11], the Potency was 0.0075 µM (active).
Turning to `O=C(c1ccccc1)c1cc(Cl)ccc1O`, the Potency entry in assay [1], in assay [2], in assay [3], in [4], in assay [5] and in [6] was “inactive” in each case. The Potency result in assay [12], in assay [7], in assay [8], in assay [13], in [10] and in assay [15] was “inactive” each time. Also, in assay [11], the Potency entry is “inactive”. The Potency is 20 µM (active) in assay [9] and 41.1 µM (active) in [14].
On to `NC(Cc1ccc(F)cc1)C(=O)O` (stereo not drawn), for which the activity change, negative = cytotoxicity in assay [1] was 2.68% [at 8.39 µM]; in assay [16] it was 3.36% [at 5.99 µM]; in assay [6], 9.8% [at 5.99 µM]; in [12], -3.36% [at 5.99 µM]. For the same compound, the activation in assay [2] is 2.03% [at 6.97 µM]; in assay [3] it was -0.478% [at 5.23 µM]; in [4] it was 4.13% [at 5.99 µM]; in assay [5], 1.09% [at 5.99 µM]; in assay [17], 1.84% [at 5.99 µM]; in assay [18], -1.9% [at 8.39 µM]. In addition, the values for the activation in assay [19] and in assay [15] were -31.2% [at 8.39 µM] and 1.24% [at 8.39 µM], respectively. For the same compound, the activity change, negative = inhibition in assay [14] was -1.08% [at 8.39 µM]; in assay [10], -3.88% [at 8.39 µM]; in assay [11], 11.6% [at 8.38 µM].
Consider `CC(C)O`, for which the Potency result in assay [1], in assay [2], in assay [3], in assay [16], in assay [12] and in assay [7] was “inactive” throughout. Also, the Potency result in assay [8], in assay [9], in assay [13], in [14], in assay [10] and in assay [15] was “inactive” in each case. In assay [11], the Potency result was “inactive”.
With `C=C[Si]1(C)O[Si](C)(C=C)O[Si](C)(C=C)O[Si](C)(C=C)O1` (stereo not drawn), the Potency result in assay [1], in [2], in assay [3], in assay [4], in [5] and in [12] was “inactive” each time. The Potency result in assay [17], in assay [7], in assay [8], in [9], in assay [13] and in assay [18] was “inactive” each time. For the same compound, the Potency entry in assay [10], in assay [15] and in assay [11] was “inactive” each time.
With `CCN(CC)c1ccc2c(c1)Oc1cc(N(CC)CC)ccc1C21OC(=O)c2ccccc21`, the Potency is 9.44 µM (active) in [1], 23.9 µM (active) in assay [2], 21.3 µM (active) in assay [8] and 23.9 µM (active) in assay [13]. Also, the Potency entry in assay [4], in [5], in assay [16], in [6], in assay [17] and in assay [7] was “inactive” in each case. The Potency result in assay [9], in assay [18], in [14] and in assay [11] was “inactive” each time.
